Out of some 410,000 compounds screened, about 18,000 (4.4%) were called active. About 7% were inconclusive and are not listed. Rule as the data show it: active = activity change below about -60%; inconclusive = no clear call, values can overlap the other calls; inactive = above about -39%. This excerpt belongs to a sample that is enriched for actives.
experiment: qHTS Assay for inhibitors of the human cytomegalovirus (HCMV); settings: HFF cells, HCMV-luciferase reporter, 72 h; at 57.5 µM; stronger effect = lower value
In short: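 Cell-based, HFFs, 1000 cells/well, 16 h 37C; cpds in DMSO + HCMV-luc, MOI 1 PFU/cell; 72 h 37C; OneGlo luminescence after 5 min RT; norm. to buffer vs Salinomycin 10uM.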
% is scaled to controls: 0 for no effect and ±100 for the full control effect.

SMILES | activity change, negative = inhibition
Cc1cc(C)c(-c2n[nH]c3c2C(c2ccccc2F)N(CCO)C3=O)c(O)c1 (centres undefined) | 25.7% (inactive)
COc1cccc(C(=O)Nc2ccc(-c3cc(C(F)(F)F)nn3-c3ccccc3)cc2)c1 | -87.7% (active)
CCCC(NCC(=O)Nc1ccccc1C(=O)NC1CC1)c1ccccc1 (centres undefined) | -16.1% (inactive)
CN(C(=O)CSc1nc2ccccc2n1Cc1ccccc1C#N)c1ccccc1 | -3.45% (inactive)
CC(C)c1nc(SCC(=O)Nc2cccc(C(=O)O)c2)c2c3c(sc2n1)CCCC3 | -5.06% (inactive)
CCCCCCCCN1C(=O)[C@H](CC(=O)NCc2cccc3ccccc23)C[C@@]2(C(=O)OC)CCCCC=C12 | 11.4% (inactive)
CCOC(=O)c1c(NC(=O)C2CCN(S(=O)(=O)c3ccc(Cl)cc3)CC2)sc2c1CCCC2 | -10.4% (inactive)
C/C(=N\NC(=O)NC1CCCCC1)c1ccc(OC(F)F)cc1OC(F)F | -36.3% (inactive)
CCC(=O)c1ccc(OCC(O)CN2C(=O)NC(C)(C)C2=O)cc1 (centres undefined) | -18.3% (inactive)
COc1ccccc1N(CC(=O)N/N=C(\C)c1ccccc1O)S(=O)(=O)c1ccc(C)cc1 | -68.7% (active)
COc1cccc(-n2c(=O)c3c(C)c(C(=O)N(C)C)sc3n(Cc3cccc(C)c3)c2=O)c1 | -2.38% (inactive)
Cc1nn(C)c(C)c1CN(C(=O)CCc1nnc(Cc2c[nH]c3ccccc23)o1)C(C)C | 9.02% (inactive)
C=C1CCN([C@H](C(=O)NCc2cc(OC)c(OC)c(OC)c2)C(C)C)S(=O)(=O)c2ccccc21 | 9.82% (inactive)
COCCN(C(=O)CCC(=O)Nc1nccs1)C(C(=O)NC(C)(C)C)c1ccc(Cl)cc1 (centres undefined) | -6.27% (inactive)
COc1ccc(CNC(=O)c2cc3c(=O)[nH]c4ccccc4c3s2)cc1 | -6.89% (inactive)
O=S(=O)(c1ccc(C2CCCCC2)cc1)N1CCN(c2ccc(Cl)c(Cl)c2)CC1 | 9.35% (inactive)
CC[C@]12c3[nH]c4ccc(OC)cc4c3CCN1C(=O)C(CC(=O)NCCN1CCOCC1)C[C@@H]2C(=O)N1CCN(C(=O)C2CC2)CC1 (some centres undefined) | 3.72% (inactive)
Cc1cc(C)c(NC(=O)CN2CCCCCC2)c(C)c1 | -39.4% (inactive)
COc1ccc(OC)c(CNC(=O)c2c3c(nc4ccccc24)C(=O)N(C2CCCCC2)C3)c1 | 18.7% (inactive)
O=c1c2cccnc2n(Cc2cccc(F)c2)c(=O)n1Cc1ccccc1Cl | -4.52% (inactive)
Cc1ccc(CNC(=O)CSc2c3c(nc4cc(Cl)ccc24)CCCC3)cc1 | -19.8% (inactive)
COc1ccccc1OCC(=O)Nc1nnc2n1CCS2 | 1.36% (inactive)
COC(=O)c1scc(-c2ccccc2)c1S(=O)(=O)Nc1ccccc1 | -65.6% (active)

SMILES | activity change, negative = inhibition
COc1cccc(CNC(=O)C2CCC(CNS(=O)(=O)c3cccs3)CC2)c1 (centres undefined) | -3.87% (inactive)
Cc1ccc(C(=O)Nc2nc(-c3ccccc3)ns2)cc1 | 27% (inactive)
Cc1cccc(OC(C)C(=O)N2CCc3ccccc3C2)c1 (centres undefined) | -31.1% (inactive)
Cc1nc(/N=C(\N)NC(=O)NC2CCCCC2)nc2ccccc12 | -84.3% (active)
CN(c1cccc(NC(=O)c2ccc(CN3CCc4ccccc4C3)cc2)c1)S(C)(=O)=O | -74.1% (active)
CC(C)NS(=O)(=O)c1ccc(OCC(=O)Nc2ccc3c(c2)OCCO3)cc1 | -82.2% (active)
c1ccc2c(c1)OCC(CNc1ncnc3nc[nH]c13)O2 (centres undefined) | -61.6% (active)
CCN(C(=O)COC(=O)c1cc(S(=O)(=O)N2CCc3ccccc32)ccc1OC)C1CCS(=O)(=O)C1 (centres undefined) | -18% (inactive)
Cc1cc(C)cc(NC(=O)c2cnc3sc(N4CCCC4)nn3c2=O)c1 | -28.7% (inactive)
Cc1ccc(Cl)cc1N(C)C(=O)Cn1nc(Cc2cccnc2)c2ccccc2c1=O | -61.7% (active)
C=CCSc1nnc(Cn2c(=O)sc3ccccc32)n1C | -2.22% (inactive)
COc1ccccc1C(=O)COC(=O)COc1ccc(C#N)cc1 | -31.6% (inactive)
CCOC(=O)c1c(S(=O)(=O)N2CCCC(C(=O)NCc3cccc(C)c3)C2)c(C)n(C)c1C (centres undefined) | -0.309% (inactive)
CCCCOCCCNC(=O)C[C@@H]1C[C@@]2(C(=O)OCC)CCCC=C2N(CCC2=CCCCC2)C1=O | 22.8% (inactive)
COc1ccc(S(=O)(=O)N(C)CC(=O)Nc2ccc3c(c2)OCCO3)cc1OC | 51.4% (inactive)
CCn1c(CNC(=O)C23CC4CC(CC(C4)C2)C3)nnc1SCC(=O)Nc1ccc(OC)cc1 | 10% (inactive)
C=CCOc1c(CNn2cn[nH]c2=S)cccc1OC | -4.48% (inactive)
COc1ccc(-c2cc(=O)oc3cc(OCC(=O)N(C)C4CCS(=O)(=O)C4)ccc23)cc1 (centres undefined) | 4.48% (inactive)
CCC(C)NCC(=O)Nc1ccc([N+](=O)[O-])cc1C(=O)Nc1ccccc1F (centres undefined) | 20.4% (inactive)
COc1ccc(C(=O)NCC(c2ccc(N(C)C)cc2)N2CCc3ccccc32)c(OC)c1 (centres undefined) | -18.8% (inactive)
COc1ccc(CN2C(=O)CN=C2Nc2ccc(C)cc2C)cc1 | 1.11% (inactive)
CC(C)Cn1c(C2CC(=O)N(c3ccccc3Cl)C2)nc2ccccc21 (centres undefined) | -19.6% (inactive)
O=C(c1ccc(Cl)cc1)N1N=C(c2ccccn2)CC1(O)C(F)(F)F (centres undefined) | -98.8% (active)

SMILES | activity change, negative = inhibition
O=C(CCCN1C(=O)/C(=C\c2ccccc2)SC1=S)Nc1ccccc1O | -94.8% (active)
CCc1ccccc1NC(=O)CSc1nnc(-c2ccccc2)c(-c2ccccc2)n1 | -84.3% (active)
CCc1ccc(S(=O)(=O)Nc2cc3c(C(=O)OCc4ccccc4)c(C)oc3c3ccccc23)cc1 | 8.24% (inactive)
CCC(C)N(C(=O)COC(=O)C1C(C(=O)OC)=C(C)NC(C)=C1C(=O)OC)C1CCS(=O)(=O)C1 (centres undefined) | -15.8% (inactive)
O=C(N/N=C/c1c(O)n(C2CC2)c(=S)[nH]c1=O)c1ccccc1 | -8.42% (inactive)
COc1ccc(/C=C/c2nc(C#N)c(NCc3ccc(F)cc3)o2)cc1OC | 9.25% (inactive)
CCc1nn(CC(=O)NCC(C)c2ccccc2)c(=O)c2cc3occc3n12 (centres undefined) | -13.6% (inactive)
Cc1ccc(N(Cc2ccccc2O)C(=O)c2ccccc2F)cc1 | -8.68% (inactive)
Fc1ccc(-n2ncc3c(Nc4ccc(Oc5ccccc5)cc4)ncnc32)cc1 | -35.2% (inactive)
CC(=O)Nc1ccc(S(=O)(=O)N2CCn3cccc3C2C)cc1 (centres undefined) | 36.8% (inactive)
O=C(Nc1cc(Cl)cc(Cl)c1)c1ccc2c(c1)N(Cc1cccc(Cl)c1)C(=O)c1ccccc1S2=O (centres undefined) | 16.5% (inactive)
CCOC(=O)c1sc(-c2cccc([N+](=O)[O-])c2)cc1N | 0.0939% (inactive)
COc1cc(OC)cc(-c2nc3nc(C)c(CCC(=O)Nc4ccccc4)c(C)n3n2)c1 | 4.64% (inactive)
Clc1ccc(C[n+]2cc(-c3ccc(Cl)cc3)n3c2CCC3)cc1 | -74.1% (active)
COCCN(CCOC)S(=O)(=O)c1ccc(C(=O)Nc2nc3c(s2)CCc2ccccc2-3)cc1 | -63.9% (active)
COc1ccc(-c2noc(CSc3nc4ccc(C)cc4[nH]3)n2)cc1 | -38.7% (inactive)
CCOc1ccc(C(=O)N2CCN(CCc3ccccn3)CC2)cc1 | 7.37% (inactive)
CCOc1ccccc1-n1c(SCC(=O)NCc2ccco2)nnc1-c1ccncc1 | 24.1% (inactive)
CC(NCC(=O)Nc1ccccc1C(=O)NC1CC1)c1ccccc1Cl (centres undefined) | -103% (active)
CC(C)CC(=O)Nc1ccc(Cc2ccncc2)cc1 | -32.9% (inactive)
Cc1cc(N=CC2=C(O)CCCC2=O)no1 | 2.05% (inactive)
CC(C)c1ccc(NC(=O)Cn2nnc(C(=O)NCCc3ccccc3)c2N)cc1 | 7.46% (inactive)
COc1cccc(C(NC(C)=O)c2nc(-c3ccccc3OC)cs2)c1 (centres undefined) | 28.9% (inactive)

SMILES | activity change, negative = inhibition
O=C(c1cccc(F)c1)N1CCN(c2ccc([N+](=O)[O-])c3cccnc23)CC1 | -7.42% (inactive)
O=C1CN(C(=O)Nc2ccccc2C(F)(F)F)C(c2ccccc2)c2c(sc3c2CCCC3)N1 (centres undefined) | -16.6% (inactive)
COc1ccc(CNS(=O)(=O)c2cc(Br)ccc2Br)cc1 | -5.85% (inactive)
CC(=O)N1CCC(C(=O)OCc2ccc(Cl)cc2)(c2ccccc2)CC1 | 7.78% (inactive)
COc1ccc(C2CC(=O)N(Cc3ccccc3C)c3c2c(C)nn3-c2nc(C)cc(C)n2)c(OC)c1 (centres undefined) | -22.9% (inactive)
COc1ccc(N(CC(=O)N/N=C/c2cccs2)S(=O)(=O)c2ccc(OC)c(OC)c2)cc1 | 3.94% (inactive)
Cc1c(CCNC(=O)c2ccc(C(F)(F)F)cc2)sc2nc(-c3ccc(F)cc3)nn12 | 33.8% (inactive)
CCC(=O)Nc1nc2ccccc2n1Cc1ccccc1C | -81.6% (active)
CC1CN(C(=O)c2ccc3c(c2)OCO3)OC(c2ccccc2)O1 (centres undefined) | 26.2% (inactive)
O=C(Nc1cc2c3c(c1)C1CCCC1CN3CC1CCCC21)c1ccc([N+](=O)[O-])cc1 (centres undefined) | -31.6% (inactive)
CC1CCN(Cc2nc3c(c(=O)n(C)c(=O)n3C)n2CCc2ccccc2)CC1 | -62.3% (active)
COc1ccc(C(=O)N2CCC(c3nc4ccccc4o3)CC2)cc1 | 43.5% (inactive)
CCc1ccc(N2C(=O)CN(S(=O)(=O)CC)CC2(C)C(=O)NC2CCCCC2)cc1 (centres undefined) | 0% (inactive)
O=C(CCN1CCc2ccccc2C(O)(c2ccccc2)C1)c1ccc2c(c1)OCCO2 (centres undefined) | 25.7% (inactive)
c1nnc2c3c4c(sc3ncn12)CCC4 | -65.9% (active)
Cc1ccc(C)c(Cn2c(C)c(CNCc3ccc(F)cc3)c(C(=O)O)c2C)c1 | 18.1% (inactive)
CC(=NNC(N)=O)c1ccc(Cl)c(-n2cccc2)c1 | 25.6% (inactive)
CCc1ccccc1NC(=O)c1ccc2nc(CCc3ccccc3)oc2c1 | 30% (inactive)
Cc1ccc(-c2nnc(Nc3ccc(OCC(N)=O)cc3)c3ccccc23)cc1S(=O)(=O)NCC1CCCO1 (centres undefined) | -19.2% (inactive)
COc1ccc(CCCNC(=O)C2Cc3c(-c4cccc(C(N)=O)c4)ccnc3O2)cc1 (centres undefined) | -20.5% (inactive)

From PubChem BioAssay AID1259415 (National Center for Advancing Translational Sciences (NCATS), 2018)
